Measurements published in PubChem BioAssay AID1986 (Sanford-Burnham Center for Chemical Genomics, 2009).
Screen size: about 290,000 compounds; about 890 (0.31%) were called active. Cut-off read from the data, not from the text of the source: active = inhibition mostly above about 52% (no sharp cut-off); inactive = mostly below about 76%. The sample as a whole holds a higher share of actives than the screen did.

Assay: inhibitors of HIV fusion peptide binding, primary screen, biochemical, uHTS, fluorescence dequenching (AID 1986)
Conditions: cell-free peptide binding, 30 min, stronger effect = higher value
[1] = measured here: repeat confirmation average inhibition, at 18.6 µM

Compound	inhibition (at 20 µM)	inhibition [1]
COc1ccccc1CN(C)C(=O)CNC(=O)c1cccc(Cl)c1	0.2% (inactive)	–
COc1ccc(C(=O)NCc2nnc(SCC(=O)Nc3ccccc3F)o2)cc1	-1.8% (inactive)	–
O=C(O)c1cccc(NC(=S)N/N=C/c2ccccc2OCc2ccc(Br)cc2)c1	65.6% (active)	–
COc1ccc2nc3cc(Cl)ccc3c(C#N)c2c1	3.4% (inactive)	–
Cc1c(N=C2N=C(NC(=O)c3ccc(F)cc3)c3ccccc32)c(=O)n(-c2ccccc2)n1C	74.4% (active)	–
CC1=C(C#N)C(=O)NC(=O)/C1=C/c1ccc(-c2ccc(S(N)(=O)=O)cc2)o1	46.5% (inactive)	–
CCOc1ccc(NC(=O)CSc2ncn[nH]2)c([N+](=O)[O-])c1	0.8% (inactive)	–
CCN(CC)c1ccc2cc(C(N)=O)c(=N)oc2c1	136% (inactive)	–
CCCCNC(=O)CC1N=C2c3ccccc3N=C(SCC(=O)Nc3ccccc3OC)N2C1=O (stereo unspecified)	1.1% (inactive)	–
O=C1c2cccc3c(N4CCCCC4)ccc(c23)C(=O)N1CCO	-0.2% (inactive)	–
O=C(Nc1cc(S(=O)(=O)N2CCCCC2)ccc1O)c1ccccc1NS(=O)(=O)c1ccc(F)cc1	49.5% (inactive)	–
CNC(=S)N1CCN(S(=O)(=O)c2ccc3ccccc3c2)CC1	-0.9% (inactive)	–
CN(C(=O)c1ccc(S(=O)(=O)N(C)C)cc1)c1ccc2ccccc2c1	-2% (inactive)	–
CCOC(=O)CC1C(=O)NCCN1c1nc2ccc(C)cn2c(=O)c1/C=C1\SC(=S)N(C(C)CC)C1=O (stereo unspecified)	148% (inactive)	–
CCN(CC)c1nc2n(c(=O)n1)CCN2CC	2.4% (inactive)	–
CCN(CC)c1ccc(/C=C/c2cccc[n+]2C)c(OC)c1	77.3% (active)	63.6%
CCN1CC=C2C(C#N)=C(N)C(C#N)(C#N)[C@H](c3cccc(OC)c3OC)[C@H]2C1	61.5% (active)	–
CCN1CCN(CC(O)COc2ccc(Cl)cc2)CC1 (stereo unspecified)	-1.2% (inactive)	–
CCC1(c2ccccc2)NC(=O)N(CC(=O)Nc2ccccc2N2CCCCC2)C1=O (stereo unspecified)	2.6% (inactive)	–

Compound	inhibition (at 20 µM)	inhibition [1]
CCOC(=O)/C(C#N)=C/c1ccc(-c2ccsc2C(=O)OC)o1	61.4% (active)	–
CC(C)[C@@H]1NC(=O)N(c2ccc(Oc3ccccc3)cc2)C1=O	-2.5% (inactive)	–
CCO/C(C)=C1/SC(=S)NC1=O	-1% (inactive)	–
C=C1CN(CC(=O)OC)S(=O)(=O)c2ccccc21	0.8% (inactive)	–
COc1ccc(S(=O)(=O)/N=C2/NC(=O)/C(=C/c3ccco3)S2)cc1	70.3% (inactive)	9.9%
Cc1cc(C)n(-c2nc3ccccc3c(=O)n2OCC(=O)OCc2ccccc2)n1	-0.4% (inactive)	–
O=C1N/C(=C/c2cccs2)C(=O)N1Cc1ccccc1F	-0.7% (inactive)	–
COc1ccc(C(=O)NNC(=O)Cc2ccc(Cl)cc2)cc1	0.6% (inactive)	–
COc1ccc2c3c(cccc13)OC2=O	-1.2% (inactive)	–
COc1ccc(-c2nn(-c3ccccc3)cc2C(=O)N/N=C/c2ccc([N+](=O)[O-])o2)cc1	55.9% (inactive)	0.9%
Cc1ccc2nc3c(c(Nc4cccc(O)c4)c2c1)CCC3	-1.7% (inactive)	–
N#Cc1c(N)sc(=S)c2c1CCCCC2	50% (active)	–
CCN(CC)c1ccc(/C=C(/C#N)C(=O)NCc2ccccc2)o1	128% (inactive)	–
COc1ccc(CNc2nc3nc(-c4ccccc4)cc(=O)n3[nH]2)cc1OC	0.4% (inactive)	–
Cc1ccc(CNS(=O)(=O)c2ccc(F)c(F)c2)n1C	-1.8% (inactive)	–
CC(C)Cc1ccc(CN2CCCC(NC(=O)CCN3CCCO3)C2)cc1 (stereo unspecified)	-1.9% (inactive)	–
COc1cc(OC)c(OC)cc1/C=C1\Oc2cc(OCC(=O)N3Cc4ccccc4C[C@H]3C(=O)O)ccc2C1=O	123% (active)	106%
Oc1c(Cl)cc(Cl)cc1C=Nc1ccc(N2CCOCC2)cc1	1.6% (inactive)	–
COc1cc(/C=C2/C(=N)N3N=C(CC(=O)N4CCOCC4)SC3=NC2=O)ccc1OC(C)c1ccccc1 (stereo unspecified)	36% (inactive)	–

Compound	inhibition (at 20 µM)	inhibition [1]
CC(C)=C1C(=O)NN(c2ccc(C)c(Cl)c2)C1=O	66.4% (active)	–
COc1ccccc1/C=C/C=C1\Oc2c(ccc(O)c2CN2CCN(CCO)CC2)C1=O	122% (active)	–
CCCOc1cc(C)c(S(=O)(=O)n2ccc(C)n2)cc1C	1% (inactive)	–
Cn1cccc1/C=C1\SC(=S)N(NC(=O)c2ccccc2)C1=O	35.3% (inactive)	–
COc1ccc2cc3[n+](cc2c1OC)CCc1cc2c(cc1-3)OCO2	-1.4% (inactive)	–
CCCCc1ccc(-c2csc(/C(C#N)=C\c3ccco3)n2)cc1	58.3% (active)	–
O=C(NCC1CCCO1)c1ccc(CNS(=O)(=O)c2cccc(Cl)c2)cc1 (stereo unspecified)	-0.3% (inactive)	–
COc1ccc(Cc2nc3ccccc3[nH]c2=O)cc1	-2.8% (inactive)	–
O=C(CN(c1ccc(F)cc1)S(=O)(=O)c1ccc2c(c1)OCCO2)NCC1CCCO1 (stereo unspecified)	1.4% (inactive)	–
Cc1ccc(CNc2ccc3c(c2)OCO3)cc1	112% (active)	–
CN1CCN(/N=C/c2ccc(-c3ccccc3)cc2)CC1	0% (inactive)	–
Cc1c(C(=O)N(C)Cc2ccccc2)oc2c(Cl)cccc12	-0.6% (inactive)	–
COc1ccccc1CNC(=O)C1CC(c2ccccc2C(F)(F)F)=NO1 (stereo unspecified)	0.6% (inactive)	–
COc1cc(/C=C2/SC(=O)NC2=O)ccc1Oc1ccc([N+](=O)[O-])cc1[N+](=O)[O-]	74.1% (inactive)	9.9%
COCCn1c(=NC(=O)CCS(=O)(=O)c2ccccc2)sc2c(OC)ccc(OC)c21	1.4% (inactive)	–
COc1cc(/C=C2\S/C(=N/S(=O)(=O)Cc3ccccc3)NC2=O)c([N+](=O)[O-])cc1OC	25.9% (inactive)	–
CN(C)C(=O)c1ccc(-c2cc(C(F)(F)F)nn2C)s1	-1.2% (inactive)	–
O=C(CCc1nc2ccccc2[nH]c1=O)N/N=C/c1ccccc1	-0.5% (inactive)	–
